Assays:
Assay in all cases: log2 ratio of Biotin-Ahx-Ub-VS probe labelling (fragment/DMSO); higher = less target engagement (more negative = stronger competition), active = hit call of the paper (q ≤ 0.05, log2 ratio ≤ -1)
Conditions in all cases: compound concentration: 200 uM; treatment time: 3 h
USP34 = USP34 (UniProt Q70CQ2)
In short: (§1)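 Average log2 ratios of fragment over vehicle were obtained by unpaired t-test from global-median-normalised Spectronaut label-free quantities. Proteins with ≥2 unique peptides were included. HEK293T lysate (495 µg per sample) was treated in triplicate with fragment at 200 µM or vehicle for 3 h, then with Biotin-Ahx-Ub-VS at 0.5 µM final for 1 h, and labelled DUBs were NeutrAvidin-enriched and run by diaPASEF LC-MS/MS.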

USP36 = molecular target: T1, USP36 (UniProt Q9P275)
T1 sequence (whole entry): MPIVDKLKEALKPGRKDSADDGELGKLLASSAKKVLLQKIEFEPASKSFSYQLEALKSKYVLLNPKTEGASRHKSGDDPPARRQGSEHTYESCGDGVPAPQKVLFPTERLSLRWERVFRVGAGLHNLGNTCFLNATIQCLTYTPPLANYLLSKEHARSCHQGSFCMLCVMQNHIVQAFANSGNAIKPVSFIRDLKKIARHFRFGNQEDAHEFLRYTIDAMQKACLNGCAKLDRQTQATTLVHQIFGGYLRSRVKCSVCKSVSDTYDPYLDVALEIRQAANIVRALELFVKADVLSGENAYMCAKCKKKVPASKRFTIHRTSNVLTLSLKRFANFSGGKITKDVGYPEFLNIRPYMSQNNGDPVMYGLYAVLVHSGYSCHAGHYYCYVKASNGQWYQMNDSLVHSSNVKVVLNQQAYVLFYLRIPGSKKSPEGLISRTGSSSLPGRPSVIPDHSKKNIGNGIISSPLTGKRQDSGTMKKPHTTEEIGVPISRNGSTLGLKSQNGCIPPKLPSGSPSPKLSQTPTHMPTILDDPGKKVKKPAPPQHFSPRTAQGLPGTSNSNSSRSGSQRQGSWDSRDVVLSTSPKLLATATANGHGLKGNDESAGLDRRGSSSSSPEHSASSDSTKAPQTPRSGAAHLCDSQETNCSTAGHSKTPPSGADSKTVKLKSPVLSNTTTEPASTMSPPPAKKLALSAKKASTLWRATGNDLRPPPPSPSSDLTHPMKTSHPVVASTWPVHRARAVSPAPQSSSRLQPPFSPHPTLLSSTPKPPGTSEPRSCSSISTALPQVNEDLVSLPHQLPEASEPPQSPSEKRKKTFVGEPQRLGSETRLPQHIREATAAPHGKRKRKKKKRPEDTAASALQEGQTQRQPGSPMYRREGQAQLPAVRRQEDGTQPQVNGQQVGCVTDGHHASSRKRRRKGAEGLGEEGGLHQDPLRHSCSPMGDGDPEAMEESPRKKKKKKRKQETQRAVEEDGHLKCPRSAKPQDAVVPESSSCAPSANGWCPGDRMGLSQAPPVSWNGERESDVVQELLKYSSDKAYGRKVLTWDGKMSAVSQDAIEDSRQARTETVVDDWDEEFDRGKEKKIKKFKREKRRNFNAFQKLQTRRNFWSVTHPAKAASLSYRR
In short: as §1

USP38 = molecular target: T2, USP38 (UniProt Q8NB14)
T2 sequence (whole entry): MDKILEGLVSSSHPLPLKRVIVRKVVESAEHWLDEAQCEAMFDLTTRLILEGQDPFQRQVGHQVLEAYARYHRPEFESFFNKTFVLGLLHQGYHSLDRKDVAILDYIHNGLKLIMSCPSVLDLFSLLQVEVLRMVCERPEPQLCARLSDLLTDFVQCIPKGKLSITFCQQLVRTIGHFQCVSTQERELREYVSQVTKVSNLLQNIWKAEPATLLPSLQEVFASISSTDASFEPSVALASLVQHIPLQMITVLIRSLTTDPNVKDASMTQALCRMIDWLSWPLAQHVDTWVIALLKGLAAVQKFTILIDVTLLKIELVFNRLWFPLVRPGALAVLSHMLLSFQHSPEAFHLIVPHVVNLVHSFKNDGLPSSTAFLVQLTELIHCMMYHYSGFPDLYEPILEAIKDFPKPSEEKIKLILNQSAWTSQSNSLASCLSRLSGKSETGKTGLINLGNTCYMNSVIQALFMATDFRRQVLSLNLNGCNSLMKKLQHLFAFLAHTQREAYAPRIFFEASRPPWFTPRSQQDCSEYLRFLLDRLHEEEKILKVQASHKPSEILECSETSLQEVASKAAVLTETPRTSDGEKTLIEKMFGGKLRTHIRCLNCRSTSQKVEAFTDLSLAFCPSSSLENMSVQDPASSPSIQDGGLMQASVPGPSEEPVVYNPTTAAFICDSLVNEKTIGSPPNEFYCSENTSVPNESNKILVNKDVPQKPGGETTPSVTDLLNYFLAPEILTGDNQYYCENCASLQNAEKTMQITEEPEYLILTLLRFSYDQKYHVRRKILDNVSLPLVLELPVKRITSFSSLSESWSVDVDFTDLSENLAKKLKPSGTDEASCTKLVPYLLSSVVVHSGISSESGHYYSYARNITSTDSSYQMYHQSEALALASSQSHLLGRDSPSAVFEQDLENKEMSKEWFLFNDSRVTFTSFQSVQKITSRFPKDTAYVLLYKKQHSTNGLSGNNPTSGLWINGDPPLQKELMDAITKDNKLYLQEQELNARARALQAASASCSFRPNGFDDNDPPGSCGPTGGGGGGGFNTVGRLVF
In short: as §1

USP39 = molecular target: T3, USP39 (UniProt Q53GS9)
T3 sequence (whole entry): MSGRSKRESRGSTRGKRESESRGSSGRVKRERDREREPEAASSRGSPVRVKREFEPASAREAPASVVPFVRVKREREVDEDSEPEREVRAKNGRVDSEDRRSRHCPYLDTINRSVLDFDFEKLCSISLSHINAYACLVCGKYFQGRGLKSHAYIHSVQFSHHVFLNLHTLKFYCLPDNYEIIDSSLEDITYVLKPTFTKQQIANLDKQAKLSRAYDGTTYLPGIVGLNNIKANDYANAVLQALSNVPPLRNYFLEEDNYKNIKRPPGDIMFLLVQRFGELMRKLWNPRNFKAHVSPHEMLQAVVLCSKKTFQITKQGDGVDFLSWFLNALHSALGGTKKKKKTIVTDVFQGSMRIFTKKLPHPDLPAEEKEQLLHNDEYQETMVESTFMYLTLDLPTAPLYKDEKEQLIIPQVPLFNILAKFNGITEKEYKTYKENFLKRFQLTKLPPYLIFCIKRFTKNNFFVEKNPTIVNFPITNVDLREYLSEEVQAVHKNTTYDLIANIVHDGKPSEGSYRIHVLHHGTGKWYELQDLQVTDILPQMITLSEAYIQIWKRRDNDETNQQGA
In short: as §1

USP4 = molecular target: T4, USP4 (UniProt Q13107)
T4 sequence (whole entry): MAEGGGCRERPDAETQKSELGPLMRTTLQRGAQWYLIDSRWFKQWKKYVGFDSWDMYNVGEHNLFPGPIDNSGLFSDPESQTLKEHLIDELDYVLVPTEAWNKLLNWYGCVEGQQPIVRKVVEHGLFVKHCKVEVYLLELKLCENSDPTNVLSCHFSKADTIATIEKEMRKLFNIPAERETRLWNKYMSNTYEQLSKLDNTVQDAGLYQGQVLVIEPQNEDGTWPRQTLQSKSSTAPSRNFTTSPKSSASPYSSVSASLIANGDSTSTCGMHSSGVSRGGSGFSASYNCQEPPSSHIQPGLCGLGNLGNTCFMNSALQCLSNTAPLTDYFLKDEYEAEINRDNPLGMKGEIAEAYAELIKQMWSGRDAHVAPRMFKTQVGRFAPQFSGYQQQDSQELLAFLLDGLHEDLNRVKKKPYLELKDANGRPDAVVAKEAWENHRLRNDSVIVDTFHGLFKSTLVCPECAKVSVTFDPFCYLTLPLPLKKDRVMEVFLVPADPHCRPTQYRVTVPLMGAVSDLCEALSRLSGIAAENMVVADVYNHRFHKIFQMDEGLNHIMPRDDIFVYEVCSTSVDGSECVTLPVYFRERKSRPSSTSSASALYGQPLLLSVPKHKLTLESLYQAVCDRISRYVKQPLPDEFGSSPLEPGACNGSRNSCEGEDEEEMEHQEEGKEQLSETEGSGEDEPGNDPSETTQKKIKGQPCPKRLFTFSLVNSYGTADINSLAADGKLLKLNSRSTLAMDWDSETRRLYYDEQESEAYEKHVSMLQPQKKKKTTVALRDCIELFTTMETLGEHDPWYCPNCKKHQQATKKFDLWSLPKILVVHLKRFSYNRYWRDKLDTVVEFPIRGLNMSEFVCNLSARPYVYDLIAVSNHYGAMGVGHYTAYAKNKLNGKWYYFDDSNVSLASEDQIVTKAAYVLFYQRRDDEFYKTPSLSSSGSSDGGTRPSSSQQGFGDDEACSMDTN
In short: as §1

Measured: log2 ratio of Biotin-Ahx-Ub-VS probe labelling

Sequence of USP34 (Q70CQ2 whole entry, the tested form may be a part): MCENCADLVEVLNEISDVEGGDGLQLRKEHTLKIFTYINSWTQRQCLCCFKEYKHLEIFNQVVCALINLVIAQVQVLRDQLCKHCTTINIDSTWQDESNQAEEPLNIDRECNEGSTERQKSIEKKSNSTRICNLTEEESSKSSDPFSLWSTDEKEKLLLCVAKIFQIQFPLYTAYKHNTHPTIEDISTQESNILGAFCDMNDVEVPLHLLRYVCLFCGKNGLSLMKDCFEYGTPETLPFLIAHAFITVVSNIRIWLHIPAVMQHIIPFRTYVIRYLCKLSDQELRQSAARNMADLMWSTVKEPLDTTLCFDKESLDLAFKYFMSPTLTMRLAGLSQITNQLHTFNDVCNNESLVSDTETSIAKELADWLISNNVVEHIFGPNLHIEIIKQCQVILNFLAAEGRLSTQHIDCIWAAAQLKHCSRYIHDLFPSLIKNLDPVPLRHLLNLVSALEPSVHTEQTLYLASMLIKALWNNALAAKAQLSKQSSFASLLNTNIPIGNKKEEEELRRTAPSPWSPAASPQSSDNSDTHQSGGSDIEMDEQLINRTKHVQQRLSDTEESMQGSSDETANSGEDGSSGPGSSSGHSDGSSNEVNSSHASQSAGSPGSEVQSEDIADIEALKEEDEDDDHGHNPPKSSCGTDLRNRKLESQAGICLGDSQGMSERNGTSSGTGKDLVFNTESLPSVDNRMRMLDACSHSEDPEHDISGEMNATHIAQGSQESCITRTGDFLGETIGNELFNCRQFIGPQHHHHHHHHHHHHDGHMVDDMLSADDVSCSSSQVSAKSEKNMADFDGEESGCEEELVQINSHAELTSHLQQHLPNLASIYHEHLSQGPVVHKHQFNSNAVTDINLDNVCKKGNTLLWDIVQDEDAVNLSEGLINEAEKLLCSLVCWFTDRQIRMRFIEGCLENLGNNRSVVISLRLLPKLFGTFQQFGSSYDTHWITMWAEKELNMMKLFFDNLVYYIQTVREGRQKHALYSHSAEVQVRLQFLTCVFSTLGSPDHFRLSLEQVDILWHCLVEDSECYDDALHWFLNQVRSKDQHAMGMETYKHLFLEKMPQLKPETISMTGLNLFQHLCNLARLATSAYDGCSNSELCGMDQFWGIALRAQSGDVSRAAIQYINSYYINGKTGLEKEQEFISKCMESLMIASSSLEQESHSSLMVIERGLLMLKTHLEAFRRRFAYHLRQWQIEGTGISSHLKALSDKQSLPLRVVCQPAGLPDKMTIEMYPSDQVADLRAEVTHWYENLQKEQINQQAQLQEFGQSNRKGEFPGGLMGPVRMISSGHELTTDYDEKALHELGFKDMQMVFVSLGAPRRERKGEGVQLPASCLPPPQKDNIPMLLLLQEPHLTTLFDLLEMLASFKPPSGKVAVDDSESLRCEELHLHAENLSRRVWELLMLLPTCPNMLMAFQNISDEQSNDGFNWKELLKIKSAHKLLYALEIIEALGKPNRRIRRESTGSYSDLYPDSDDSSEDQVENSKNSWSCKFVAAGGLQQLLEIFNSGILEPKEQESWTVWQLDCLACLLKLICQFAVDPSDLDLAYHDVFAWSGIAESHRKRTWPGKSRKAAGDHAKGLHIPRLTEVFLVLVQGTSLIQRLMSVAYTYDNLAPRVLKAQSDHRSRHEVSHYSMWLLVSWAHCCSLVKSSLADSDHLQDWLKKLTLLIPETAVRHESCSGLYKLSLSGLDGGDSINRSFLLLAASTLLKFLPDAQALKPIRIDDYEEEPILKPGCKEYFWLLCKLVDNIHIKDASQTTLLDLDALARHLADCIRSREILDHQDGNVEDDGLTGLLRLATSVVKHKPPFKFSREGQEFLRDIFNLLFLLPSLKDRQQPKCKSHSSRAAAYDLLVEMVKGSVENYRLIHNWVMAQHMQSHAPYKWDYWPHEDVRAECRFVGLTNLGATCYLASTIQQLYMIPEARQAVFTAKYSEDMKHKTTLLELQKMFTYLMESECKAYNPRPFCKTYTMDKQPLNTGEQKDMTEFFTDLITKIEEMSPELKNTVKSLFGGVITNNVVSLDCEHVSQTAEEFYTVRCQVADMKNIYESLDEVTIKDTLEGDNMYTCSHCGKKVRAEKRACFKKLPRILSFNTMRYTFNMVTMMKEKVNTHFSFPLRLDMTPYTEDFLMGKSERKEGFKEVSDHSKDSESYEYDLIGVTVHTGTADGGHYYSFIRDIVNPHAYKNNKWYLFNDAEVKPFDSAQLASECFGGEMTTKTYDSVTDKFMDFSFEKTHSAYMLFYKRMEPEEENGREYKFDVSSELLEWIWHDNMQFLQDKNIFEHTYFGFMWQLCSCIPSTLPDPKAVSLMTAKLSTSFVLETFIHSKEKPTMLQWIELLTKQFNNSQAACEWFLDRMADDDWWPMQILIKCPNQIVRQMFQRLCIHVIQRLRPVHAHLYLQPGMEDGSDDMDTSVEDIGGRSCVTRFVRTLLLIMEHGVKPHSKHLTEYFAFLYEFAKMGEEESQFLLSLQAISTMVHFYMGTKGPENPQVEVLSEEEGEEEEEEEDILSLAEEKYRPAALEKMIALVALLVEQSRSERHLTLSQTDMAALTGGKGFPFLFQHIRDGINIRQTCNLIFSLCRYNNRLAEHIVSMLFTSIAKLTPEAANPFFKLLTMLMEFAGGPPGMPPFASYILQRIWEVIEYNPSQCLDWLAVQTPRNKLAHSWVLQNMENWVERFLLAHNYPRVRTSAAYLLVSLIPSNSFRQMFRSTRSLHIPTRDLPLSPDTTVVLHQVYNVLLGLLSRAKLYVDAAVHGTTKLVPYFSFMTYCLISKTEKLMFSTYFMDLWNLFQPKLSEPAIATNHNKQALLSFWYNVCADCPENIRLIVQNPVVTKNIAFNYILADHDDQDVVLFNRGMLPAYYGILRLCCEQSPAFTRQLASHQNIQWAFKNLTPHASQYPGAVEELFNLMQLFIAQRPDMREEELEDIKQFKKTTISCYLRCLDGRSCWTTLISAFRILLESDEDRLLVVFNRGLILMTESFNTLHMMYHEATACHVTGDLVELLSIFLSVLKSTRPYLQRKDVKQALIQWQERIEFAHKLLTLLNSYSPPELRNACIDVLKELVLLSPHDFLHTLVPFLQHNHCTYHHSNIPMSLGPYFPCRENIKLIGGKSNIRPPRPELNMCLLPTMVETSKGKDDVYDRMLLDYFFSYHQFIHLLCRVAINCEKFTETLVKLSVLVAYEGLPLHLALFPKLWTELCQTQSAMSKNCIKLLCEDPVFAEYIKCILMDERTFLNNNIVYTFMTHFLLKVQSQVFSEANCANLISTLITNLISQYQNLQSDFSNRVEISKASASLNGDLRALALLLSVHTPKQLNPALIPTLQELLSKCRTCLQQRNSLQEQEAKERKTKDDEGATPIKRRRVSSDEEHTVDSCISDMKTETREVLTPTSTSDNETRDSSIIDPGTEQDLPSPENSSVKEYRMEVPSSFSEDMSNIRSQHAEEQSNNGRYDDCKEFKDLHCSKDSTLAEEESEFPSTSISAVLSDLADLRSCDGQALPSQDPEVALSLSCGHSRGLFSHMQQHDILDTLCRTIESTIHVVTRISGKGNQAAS

Cc1cccn2cc(CCNC(=O)CCl)nc12.Cl
inactive: USP34 -0.083 | USP36 -0.0485 | USP38 -0.247 | USP39 -0.319 | USP4 -0.12

— the supplement of paper PMC11732987, “Enantioselective OTUD7B fragment discovery through chemoproteomics screening and high-throughput optimisation” (Communications Chemistry, 2025)
